Data reported in PubChem BioAssay.
The source made the active and inactive calls.

Tests used:
[1] = biological target: Albumin (Bos taurus) (UniProt P02769); test: compounds binding labelled BSA control protein – biochemical, small-molecule microarray, Alexa647 label, 635/667 nm fluorescence, artefact control for SMM control protein annotation, profiling panel (AID 1118); details: BSA-A647 binding, fluorescence 635 nm, higher = more signal;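 note: score merges 667 nm emission intensity and signal-to-noise per printed compound spot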
[2] = probe aXIP binding to arrayed compounds – biochemical, NeuroSMM set, 635/667 nm fluorescence, primary screen (AID 1119); details: small-molecule microarray, higher = more signal, called active from +8 up or from −8 down;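 note: probe is the protein aXip251-270 applied at 1 µg/mL to compound-printed slides; binding of probe to printed compounds measured as 667 nm fluorescence plus signal to noise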
[3] = probe aNOTCH3 binding on compound microarray – biochemical, small-molecule microarray, 635/667 nm fluorescence, primary screen (AID 1120); details: higher = more signal;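 note: probe is a biotin-tagged antibody raised against NOTCH3 rather than NOTCH3 protein; score merges spot fluorescence near 667 nm with spot signal to noise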
[4] = probe aNOTCH2 binding on compound microarray – biochemical, small-molecule microarray, 635/667 nm fluorescence, primary screen (AID 1121); details: higher = more signal;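 note: score merges feature fluorescence read at 667 nm with its signal to noise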
[5] = biological target: Carbonic anhydrase 2 (Homo sapiens) (UniProt P00918); test: compounds binding carbonic anhydrase 2 – biochemical, small-molecule microarray, Alexa647-labelled CAII, profiling panel (AID 1122); details: CAII-A647 binding fluorescence, higher = more signal
[6] = COS7 lysate on small-molecule microarray, probe aHis, 635 nm (AID 1123); details: COS7 cell lysate, fluorescence, higher = more signal;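 note: z-score combines 667nm fluorescence intensity with signal-to-noise per printed compound spot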
[7] = probe aLAP1 signal on lysate-treated microarray – cell lysate, small-molecule microarray, COS7 lysate, primary screen (AID 1124); details: probe aLAP1, fluorescence, higher = more signal;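 note: lysate comes from COS7 cells expressing LAP1 and is applied at 0.3 µg/mL; score merges spot fluorescence near 667 nm with signal-to-noise over triplicate slides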
[8] = tested on: Sam68 (KHDRBS1); test: compounds binding KHDRBS1 protein – biochemical, small-molecule microarray, 635 nm fluorescence, primary screen (AID 1125); details: higher = more signal;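 note: score merges 667 nm channel intensity with signal to noise over triplicate slides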
[9] = tested on: Chordin-like protein 2 (CHRDL2); test: compounds binding chordin-like 2 – biochemical, small-molecule microarray, 635 nm fluorescence, primary screen (AID 1126); details: fluorescence 635 nm, higher = more signal;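 note: printed compound slides probed with Chrdl2 protein at 4 µg/mL for 1 h at 4 C; score merges 667 nm emission intensity with signal to noise over three replicate slides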
[10] = biological target: Concanavalin-A (Canavalia ensiformis) (UniProt P02866); test: compounds binding concanavalin A lectin – biochemical, small-molecule microarray, Alexa647 label, 635 nm, artefact control for SMM control protein annotation, primary screen (AID 1127); details: ConA-A647 binding fluorescence, higher = more signal;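 note: z combines 667 nm emission intensity with signal-to-noise across three replicate slides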
Concanavalin-A (Canavalia ensiformis), sequence (P02866 whole entry, looked up): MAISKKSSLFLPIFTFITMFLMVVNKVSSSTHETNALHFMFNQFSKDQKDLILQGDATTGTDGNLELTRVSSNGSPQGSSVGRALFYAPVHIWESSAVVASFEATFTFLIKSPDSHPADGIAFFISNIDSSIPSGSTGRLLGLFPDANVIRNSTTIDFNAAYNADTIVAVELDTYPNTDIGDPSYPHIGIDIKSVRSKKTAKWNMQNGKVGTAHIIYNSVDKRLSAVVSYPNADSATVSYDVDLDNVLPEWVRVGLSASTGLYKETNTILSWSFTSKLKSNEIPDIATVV

Albumin (Bos taurus), sequence (P02769 whole entry, looked up): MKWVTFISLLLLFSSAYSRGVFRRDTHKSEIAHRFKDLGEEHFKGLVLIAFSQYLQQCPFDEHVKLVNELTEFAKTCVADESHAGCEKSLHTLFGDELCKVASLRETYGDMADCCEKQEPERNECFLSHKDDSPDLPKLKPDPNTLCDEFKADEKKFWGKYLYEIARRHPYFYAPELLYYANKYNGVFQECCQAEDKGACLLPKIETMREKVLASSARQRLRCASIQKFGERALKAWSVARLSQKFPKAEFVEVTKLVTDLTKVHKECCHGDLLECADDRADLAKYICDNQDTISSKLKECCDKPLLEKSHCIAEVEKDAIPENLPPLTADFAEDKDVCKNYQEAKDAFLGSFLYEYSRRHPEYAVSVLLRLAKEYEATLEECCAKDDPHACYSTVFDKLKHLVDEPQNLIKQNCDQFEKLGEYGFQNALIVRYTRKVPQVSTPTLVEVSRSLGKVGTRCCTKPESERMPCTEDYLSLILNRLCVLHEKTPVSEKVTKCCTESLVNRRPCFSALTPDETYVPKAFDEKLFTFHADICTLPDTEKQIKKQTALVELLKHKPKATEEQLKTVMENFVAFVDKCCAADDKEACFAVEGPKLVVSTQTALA

SMILES | composite z-score [1] | composite Z-score [2] | composite z-score [3] | composite z-score [4] | composite z-score [5] | composite z-score [6] | composite z-score [7] | composite z-score [8] | composite z-score [9] | composite z-score [10]
C=CC1c2cc(O)c(OC)cc2CCN1Cc1ccc([N+](=O)[O-])o1 (stereo not given) | 0.576 | 0.402 (inactive) | 0.136 | -0.0708 | 0.847 | 2.05 | 1.1 | 0.358 | -0.807 | 0.103
CN1C(=O)[C@@]2(Cc3ccccc3)N=C(c3ccc(OCCCO)cc3)O[C@H]2c2ccccc21 | 0.495 | 2.86 (inactive) | 0.0894 | -0.0226 | 0.603 | 2.68 | -0.233 | 1.19 | 0.882 | 1.11
C=C(CCCC)/C(=C/C[C@H](OC(C)=O)c1ccc(OCCO)cc1)c1cc(C(=O)OC)ccc1OC | 0.891 | 0.414 (inactive) | 0.0297 | -0.0743 | 0.663 | 1.49 | 0.561 | 1.17 | -0.15 | 0.366
C=C(/C(=C/C[C@@H](OC(=O)c1ccncc1)c1cccc(OCCO)c1)c1cnc2ccccc2c1)C(C)C | 0.701 | 0.414 (inactive) | 0.178 | -0.0689 | 0.976 | 1.69 | 1.38 | 1.21 | 1.24 | 1.2
C=C(/C(=C/C[C@@H](OC(C)=O)c1ccc(OCCO)cc1)c1cc(C(=O)OC)ccc1OC)C(C)C | 0.296 | 0.185 (inactive) | -0.0417 | -0.127 | 0.735 | 0.303 | 1.2 | 0.938 | -0.137 | 0.697
COC(=O)[C@@]1(Cc2ccc(OC)cc2)[C@H]2c3cc(C(=O)N4CCCC4)n(Cc4ccc(S(C)(=O)=O)cc4)c3C[C@H]2CN1C(=O)c1ccccc1 | 1.03 | 0.602 (inactive) | 0.264 | 0.36 | 0.583 | 2.22 | -0.272 | 0.838 | -0.737 | 0.417
C=CCC(OC(C)=O)[C@@H]1[C@@H](N(Cc2ccc(-c3cccc(C(F)(F)F)c3)o2)C(=O)c2ccc(C)cc2)c2cc(OCCCO)ccc2N1C(=O)Cc1ccc(OC)cc1 (stereo not given in full) | -0.356 | 0.899 (inactive) | -0.0311 | -0.194 | -0.26 | -0.333 | -0.27 | -0.367 | 0.186 | 0.0203
C=C[C@H](C)[C@H](OC(=O)Nc1ccc(OC)cc1)c1ccc(OCCO)cc1 | -0.381 | 0.838 (inactive) | -0.279 | -0.209 | 0.464 | 0.718 | 0.434 | -0.321 | -1.18 | -1.35
CC(=O)N1CC(C(O)C2C=CC3C(=O)NC(=O)C3N2Nc2ccc(Cl)cc2Cl)c2ccccc21 (stereo not given) | 0.892 | 0.0413 (inactive) | -0.0077 | 0.108 | 0.693 | 2.36 | -0.0203 | 0.99 | 0.237 | 0.732
COc1cc2c(cc1O)C(c1ccc(CN3CCCC3)cc1)N(C)CC2 (stereo not given) | 0.462 | 0.142 (inactive) | -0.173 | -0.127 | 0.359 | -0.138 | 2.24 | -0.645 | -1.26 | 0.113
CN(C)CCCCNC(=O)[C@H]1C[C@H]2C(=O)N[C@@H](CCCC[N+](C)(C)C)C(=O)N2[C@H]1c1ccc(O)cc1 | -0.165 | 0.261 (inactive) | -0.208 | 0.2 | 0.716 | -0.287 | 0.106 | -0.863 | -0.187 | 0.343
CCCCC(=C=CC[C@H](O)c1ccc(OCCO)cc1)C[C@H](O)COCc1ccccc1 | -0.276 | 0.154 (inactive) | -0.163 | -0.164 | 0.7 | 1.19 | 0.271 | 0.549 | -0.371 | -0.434
COC(=O)C1=CC(CCCO)=CC(c2ccc(CN3CCCC3)cc2)N(Cc2cc3c(cc2Br)OCO3)C=C1C(=O)OC (stereo not given) | 1.04 | 0.339 (inactive) | 0.477 | 0.135 | 0.705 | 1.76 | 0.672 | 1.3 | -0.384 | 0.701
O=C1C2C=CC(C(O)c3cc(C(F)(F)F)cc(C(F)(F)F)c3)N(Nc3ccccc3F)C2C(=O)N1c1ccccc1 (stereo not given) | 1.01 | -0.147 (inactive) | 0.114 | -0.0005 | 0.752 | 2.86 | 1.06 | 1.01 | -0.217 | 0.443
[N-]=[N+]=Nc1ccccc1C[C@@]1(C(=O)O)N=C(c2ccc(OCCCO)cc2)O[C@@H]1c1ccccc1N=[N+]=[N-] | 0.612 | 0.95 (inactive) | 0.126 | 0.13 | 0.457 | 2.49 | 1.66 | 1.3 | -0.91 | 1.15
O=C(CS)NCCCCCNC(=O)[C@@H]1C[C@@H]2C(=O)N[C@@H](Cc3ccccc3)C(=O)N2[C@@H]1c1cccc(OCCO)c1 | -0.884 | -0.32 (inactive) | -0.638 | -0.446 | 0.665 | 2.7 | 0.426 | 1.34 | 0.914 | 1.13
